From PubChem BioAssay (EPA / NIEHS)
Several values for one entry are separate records, joined by “and”; a condition that tells them apart may be missing. Equal entries are not always repeated. Results filed as inconclusive are left out. The source holds several records for some structures; these can differ, active in one and inactive in another. Activity calls are given as the source filed them. The calls were made as follows, unless noted: active = hit-call score of the fitted dose curve at least 0.9, where 1 is the maximum; inactive = score below 0.9.

Assays:
[1] = BSK_4H_Eotaxin3: BioMAP Diversity Plus: 4H Assay for Eotaxin 3 Biomarker Activity (AID 2283000); settings: primary human endothelial cells (HUVEC); actives raise or lower the signal
Method in brief: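 Chemicals were added to human umbilical vein endothelium cultures, and Eotaxin-3 was quantified by ELISA at 24 h. Values were derived by bidirectional fitting with DMSO serving as negative control and activity baseline.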

[2] = target: human Peroxisome Proliferator-activated Receptor alpha (PPARa), PPARA (gene 5465) (UniProt Q07869); experiment: ATG_PPARa_TRANS: Attagene TRANS-FACTORIAL HepG2 Assay for human Peroxisome Proliferator-activated Receptor alpha (PPARa) (AID 2283001; active = hit-call score of the fitted dose curve at least 0.9, where 1 is the maximum;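 as to AC50: potency for gain of reporter signal over DMSO so agonist or activator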)
Method in brief: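 HepG2 cells transiently transfected with multiplexed GAL4-UAS reporter units and chimeric NR-Gal4 constructs were dosed for 24 h. Reporter mRNA was measured by RT-PCR with fluorescent labelling and capillary electrophoresis; gain of signal fitted against DMSO.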

[3] = read-out: Intercellular Adhesion Molecule 1 (ICAM1), ICAM1 (gene 3383); experiment: BSK_3C_ICAM1: BioMAP Diversity Plus: 3C Assay for Intercellular Adhesion Molecule 1 (ICAM1) Biomarker Activity (AID 2283003); settings: primary human endothelial cells (HUVEC); actives raise or lower the signal
Method in brief: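 Human vascular endothelial primary cells, 3C conditions, 24 h treatment. ICAM-1 by ELISA.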

[4] = BSK_3C_Proliferation: Cell Proliferation Assessment in the BioMAP Diversity Plus: 3C Assay (AID 2283006); settings: primary human endothelial cells (HUVEC);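 as to AC50: potency may reflect either rise or fall in cell number versus DMSO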
Method in brief: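 Proliferation of human vascular endothelial primary cells after 48 h dosing, quantified as SRB-stained protein at 560 nm relative to DMSO.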

[5] = target: Peroxisome proliferator-activated receptor gamma (Homo sapiens) (UniProt P37231); experiment: ATG_PPARg_TRANS: Attagene TRANS-FACTORIAL HepG2 Assay for human Peroxisome Proliferator-activated Receptor-gamma (PPARg) (AID 2283007; active = hit-call score of the fitted dose curve at least 0.9, where 1 is the maximum)
Method in brief: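 HepG2 cells are transiently transfected with GAL4-UAS reporter units driven by chimeric NR-Gal4 fusions and dosed for 24 h. Reporter mRNA is quantified by RT-PCR, 6-FAM labelling, HpaI digestion and capillary electrophoresis. Induction is scored against DMSO.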

[6] = target: Nuclear receptor subfamily 1 group I member 2 (Homo sapiens) (UniProt O75469); experiment: ATG_PXR_TRANS: Attagene TRANS-FACTORIAL HepG2 Assay for human Pregnane X Receptor (PXR) (AID 2283008; active = hit-call score of the fitted dose curve at least 0.9, where 1 is the maximum)
Method in brief: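 HepG2 cells transiently transfected with GAL4-UAS reporter units and PXR-Gal4 chimera, exposed 24 h. Reporter mRNA quantified by RT-PCR, fluorescent labelling, HpaI digestion and capillary electrophoresis; gain of signal vs DMSO.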

[7] = target: human Retinoic Acid Receptor gamma (RARg), RARG (gene 5916) (UniProt P13631); experiment: ATG_RARg_TRANS: Attagene TRANS-FACTORIAL HepG2 Assay for human Retinoic Acid Receptor gamma (RARg) (AID 2283009; active = hit-call score of the fitted dose curve at least 0.9, where 1 is the maximum)
Method in brief: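 HepG2, RARg-GAL4 TRANS system, 24 h exposure; reporter mRNA by RT-PCR + CE fluorescence; increase over DMSO.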

[8] = target: human RAR-related Orphan Receptor beta (RORb), RORB (gene 6096) (UniProt Q92753); experiment: ATG_RORb_TRANS: Attagene TRANS-FACTORIAL HepG2 Assay for human RAR-related Orphan Receptor beta (RORb) (AID 2283010; active = hit-call score of the fitted dose curve at least 0.9, where 1 is the maximum)
Method in brief: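 In this TRANS-format test, human HepG2 cells express chimeric NR-Gal4 fusion proteins driving GAL4-UAS reporters. After 24 h dosing, reporter transcripts are measured by fluorescent RT-PCR/capillary electrophoresis, with DMSO as negative control.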

[9] = target: human RAR-related Orphan Receptor gamma (RORg), RORC (gene 6097) (UniProt P51449); experiment: ATG_RORg_TRANS: Attagene TRANS-FACTORIAL HepG2 Assay for human RAR-related Orphan Receptor gamma (RORg) (AID 2283011; active = hit-call score of the fitted dose curve at least 0.9, where 1 is the maximum)
Method in brief: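 First, HepG2 liver cells were transfected with GAL4-UAS-driven reporter constructs and the RORg-Gal4 fusion. Next, they were treated with chemical for 24 h. Finally, reporter mRNA was quantified by RT-PCR and capillary electrophoresis, with upward activity fitted against DMSO.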

[10] = target: human Retinoid X Receptor beta (RXRb), RXRB (gene 6257) (UniProt P28702); experiment: ATG_RXRb_TRANS: Attagene TRANS-FACTORIAL HepG2 Assay for human Retinoid X Receptor beta (RXRb) (AID 2283013; active = hit-call score of the fitted dose curve at least 0.9, where 1 is the maximum)
Method in brief: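 Multiplexed TRANS reporter assay in HepG2; 24 h dosing; reporter mRNA by RT-PCR/CE fluorescence; gain-of-signal relative to DMSO.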

[11] = target: human Thyroid Receptor alpha (THRa1), THRA (gene 7067) (UniProt P10827); experiment: ATG_THRa1_TRANS: Attagene TRANS-FACTORIAL HepG2 Assay for human Thyroid Receptor alpha (THRa1) (AID 2283014; active = hit-call score of the fitted dose curve at least 0.9, where 1 is the maximum)
Method in brief: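 Reporter transcript induction, read by capillary electrophoresis of 6-FAM-labelled RT-PCR products, reflects activity of a transfected THRa1-Gal4 fusion in HepG2 liver cells. Cells were dosed for 24 h; activity was fitted in the positive direction against DMSO.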

[12] = read-out: E-selectin (Homo sapiens) (UniProt P16581); experiment: BSK_3C_Eselectin: BioMAP Diversity Plus: 3C Assay for Eselectin Biomarker Activity (AID 2283015); settings: primary human endothelial cells (HUVEC); actives raise or lower the signal
Method in brief: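 ELISA read-out of E-selectin on endothelial monolayers after 24 h chemical treatment. Human umbilical vein primary cells served as the system, with DMSO defining baseline activity for bidirectional fitting.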

[13] = read-out: Interleukin-1 alpha (IL1a), IL1A (gene 3552); experiment: BSK_BE3C_IL1a: BioMAP Diversity Plus: BE3C Assay for Interleukin-1 alpha (IL1a) Biomarker Activity (AID 2283016); settings: primary human bronchial epithelial cells; actives raise or lower the signal
Method in brief: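 Cultures of primary human bronchial epithelial cells receive test chemical. After 24 h, IL-1a is quantified by ELISA, while parallel wells are fixed in TCA and SRB-stained for total protein. Changes in either direction are fitted relative to DMSO.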

[14] = read-out: Monocyte Chemoattractant Protein-1 (MCP1), CCL2 (gene 6347); experiment: BSK_3C_MCP1: BioMAP Diversity Plus: 3C Assay for Monocyte Chemoattractant Protein-1 (MCP1) Biomarker Activity (AID 2283017); settings: primary human endothelial cells (HUVEC); actives raise or lower the signal
Method in brief: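 ELISA read-out of MCP-1 from human umbilical vein endothelial cell cultures harvested 24 h post-dosing. Gain or loss of signal was fitted relative to DMSO.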

[15] = read-out: Monocyte Chemoattractant Protein-1 (MCP1), CCL2 (gene 6347); experiment: BSK_4H_MCP1: BioMAP Diversity Plus: 4H Assay for Monocyte Chemoattractant Protein-1 (MCP1) Biomarker Activity (AID 2283018); settings: primary human endothelial cells (HUVEC); actives raise or lower the signal
Method in brief: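 Readout: MCP-1 ELISA on compound-treated HUVEC, sampled 24 h post-dosing. Baseline and negative control DMSO; bidirectional fit. Overt toxicity checked alongside by sulforhodamine B protein staining at time of biomarker measurement.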

[16] = read-out: Human Leukocyte Antigen - DR isotype (HLADR), HLA-DRA (gene 3122); experiment: BSK_3C_HLADR: BioMAP Diversity Plus: 3C Assay for Human Leukocyte Antigen - DR isotype (HLADR) Biomarker Activity (AID 2283019); settings: primary human endothelial cells (HUVEC); actives raise or lower the signal
Method in brief: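 ELISA readout of surface HLA-DR on human umbilical vein endothelium, taken 24 h after chemical treatment. Gain- and loss-of-signal were both fitted relative to DMSO.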

[17] = read-out: Interleukin-8 (IL8), CXCL8 (gene 3576); experiment: BSK_3C_IL8: BioMAP Diversity Plus: 3C Assay for Interleukin-8 (IL8) Biomarker Activity (AID 2283020); settings: primary human endothelial cells (HUVEC); actives raise or lower the signal
Method in brief: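 Human vascular endothelial cells (umbilical vein) in the 3C system; IL-8 level detected by ELISA at 24 h post-dose, with DMSO as baseline.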

[18] = target: human Retinoic Acid Receptor beta (RARb), RARB (gene 5915) (UniProt P10826); experiment: ATG_RARb_TRANS: Attagene TRANS-FACTORIAL HepG2 Assay for human Retinoic Acid Receptor beta (AID 2283004; active = hit-call score of the fitted dose curve at least 0.9, where 1 is the maximum)
Method in brief: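 Transient transfection of HepG2 with multiple reporter units → chemical dosing, 24 h → total RNA isolation → RT with oligo(dT) → reporter-specific PCR, 6-FAM primer extension, HpaI digest → capillary electrophoresis. Positive direction vs DMSO control.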

[19] = target: human Peroxisome Proliferator-activated Receptor delta (PPARd), PPARD (gene 5467) (UniProt Q03181); experiment: ATG_PPARd_TRANS: Attagene TRANS-FACTORIAL HepG2 Assay for human Peroxisome Proliferator-activated Receptor delta (PPARd) (AID 2283002; active = hit-call score of the fitted dose curve at least 0.9, where 1 is the maximum)
Method in brief: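 HepG2 cells transiently transfected with multiplexed GAL4-UAS reporter units and exogenous chimeric NR-Gal4 proteins; 24 h compound exposure. Reporter mRNA measured by RT-PCR, 6-FAM labelling, HpaI digestion and capillary electrophoresis; gain of signal versus DMSO.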

[20] = target: Retinoic acid receptor RXR-alpha (Homo sapiens) (UniProt P19793); experiment: ATG_RXRa_TRANS: Attagene TRANS-FACTORIAL HepG2 Assay for human Retinoid X Receptor alpha (RXRa) (AID 2283012; active = hit-call score of the fitted dose curve at least 0.9, where 1 is the maximum)
Method in brief: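 Cells (HepG2) carried transiently transfected GAL4-responsive reporter units. Following a 24 h chemical incubation, reporter mRNA induction was read via RT-PCR fragment analysis; DMSO served as negative control and baseline.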

Measured: AC50

Sequence of human Retinoid X Receptor beta (RXRb), RXRB (gene 6257) (P28702 whole entry, looked up): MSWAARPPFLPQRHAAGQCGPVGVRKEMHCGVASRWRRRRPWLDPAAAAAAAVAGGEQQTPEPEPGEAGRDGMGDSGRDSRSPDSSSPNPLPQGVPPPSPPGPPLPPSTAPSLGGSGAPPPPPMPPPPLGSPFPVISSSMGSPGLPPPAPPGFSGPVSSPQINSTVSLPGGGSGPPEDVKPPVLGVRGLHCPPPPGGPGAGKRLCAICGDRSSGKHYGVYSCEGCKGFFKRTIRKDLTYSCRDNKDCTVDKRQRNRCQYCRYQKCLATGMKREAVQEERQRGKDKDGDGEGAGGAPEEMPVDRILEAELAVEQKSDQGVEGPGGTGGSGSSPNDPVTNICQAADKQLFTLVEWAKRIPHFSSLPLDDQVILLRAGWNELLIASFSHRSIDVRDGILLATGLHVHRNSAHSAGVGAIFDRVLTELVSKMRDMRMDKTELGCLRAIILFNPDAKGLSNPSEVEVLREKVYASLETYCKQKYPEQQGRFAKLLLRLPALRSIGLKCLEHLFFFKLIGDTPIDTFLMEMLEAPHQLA
Sequence of human RAR-related Orphan Receptor gamma (RORg), RORC (gene 6097) (P51449 whole entry, looked up, the tested form may be a part): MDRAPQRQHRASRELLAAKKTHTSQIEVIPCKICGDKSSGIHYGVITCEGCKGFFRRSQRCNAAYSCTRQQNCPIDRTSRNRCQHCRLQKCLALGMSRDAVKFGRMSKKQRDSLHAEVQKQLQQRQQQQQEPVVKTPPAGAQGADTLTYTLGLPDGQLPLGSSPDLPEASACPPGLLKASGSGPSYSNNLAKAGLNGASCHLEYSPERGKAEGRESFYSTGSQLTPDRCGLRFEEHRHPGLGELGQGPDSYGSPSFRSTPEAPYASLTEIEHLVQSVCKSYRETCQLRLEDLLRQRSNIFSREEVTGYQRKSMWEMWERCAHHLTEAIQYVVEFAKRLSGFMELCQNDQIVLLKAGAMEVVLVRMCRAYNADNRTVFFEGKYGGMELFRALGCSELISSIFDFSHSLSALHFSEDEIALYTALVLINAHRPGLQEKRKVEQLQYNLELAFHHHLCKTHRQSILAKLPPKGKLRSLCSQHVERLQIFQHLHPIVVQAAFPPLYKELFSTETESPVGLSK
Sequence of human Thyroid Receptor alpha (THRa1), THRA (gene 7067) (P10827 whole entry, looked up, the tested form may be a part): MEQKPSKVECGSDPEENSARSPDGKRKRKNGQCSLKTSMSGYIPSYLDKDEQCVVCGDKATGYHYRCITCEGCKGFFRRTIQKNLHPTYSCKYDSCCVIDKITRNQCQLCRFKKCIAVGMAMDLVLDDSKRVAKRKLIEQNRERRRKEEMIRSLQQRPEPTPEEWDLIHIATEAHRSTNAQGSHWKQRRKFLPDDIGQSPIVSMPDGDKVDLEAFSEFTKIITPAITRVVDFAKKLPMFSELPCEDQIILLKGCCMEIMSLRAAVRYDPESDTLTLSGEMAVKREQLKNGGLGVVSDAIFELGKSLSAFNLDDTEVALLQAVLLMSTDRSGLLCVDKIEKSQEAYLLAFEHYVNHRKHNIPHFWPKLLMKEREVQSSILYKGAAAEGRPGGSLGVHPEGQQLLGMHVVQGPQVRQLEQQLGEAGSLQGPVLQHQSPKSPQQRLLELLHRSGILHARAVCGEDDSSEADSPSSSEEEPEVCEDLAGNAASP
Sequence of E-selectin (Homo sapiens) (P16581 whole entry, looked up): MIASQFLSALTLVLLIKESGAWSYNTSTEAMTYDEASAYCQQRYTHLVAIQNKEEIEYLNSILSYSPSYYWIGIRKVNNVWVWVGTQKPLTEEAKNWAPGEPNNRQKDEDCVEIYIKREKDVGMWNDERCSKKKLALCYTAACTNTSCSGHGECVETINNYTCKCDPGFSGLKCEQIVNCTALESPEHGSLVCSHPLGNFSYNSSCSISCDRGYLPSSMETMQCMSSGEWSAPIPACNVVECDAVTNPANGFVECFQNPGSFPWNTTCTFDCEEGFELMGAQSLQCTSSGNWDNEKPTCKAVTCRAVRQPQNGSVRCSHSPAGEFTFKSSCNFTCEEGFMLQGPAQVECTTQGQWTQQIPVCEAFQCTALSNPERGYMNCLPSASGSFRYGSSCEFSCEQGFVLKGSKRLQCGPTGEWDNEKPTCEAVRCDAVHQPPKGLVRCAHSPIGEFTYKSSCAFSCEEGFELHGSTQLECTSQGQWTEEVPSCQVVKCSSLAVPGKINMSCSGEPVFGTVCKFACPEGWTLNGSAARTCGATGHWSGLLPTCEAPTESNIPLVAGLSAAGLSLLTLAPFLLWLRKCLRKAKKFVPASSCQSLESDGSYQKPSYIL
Sequence of Nuclear receptor subfamily 1 group I member 2 (Homo sapiens) (O75469 whole entry, looked up, the tested form may be a part): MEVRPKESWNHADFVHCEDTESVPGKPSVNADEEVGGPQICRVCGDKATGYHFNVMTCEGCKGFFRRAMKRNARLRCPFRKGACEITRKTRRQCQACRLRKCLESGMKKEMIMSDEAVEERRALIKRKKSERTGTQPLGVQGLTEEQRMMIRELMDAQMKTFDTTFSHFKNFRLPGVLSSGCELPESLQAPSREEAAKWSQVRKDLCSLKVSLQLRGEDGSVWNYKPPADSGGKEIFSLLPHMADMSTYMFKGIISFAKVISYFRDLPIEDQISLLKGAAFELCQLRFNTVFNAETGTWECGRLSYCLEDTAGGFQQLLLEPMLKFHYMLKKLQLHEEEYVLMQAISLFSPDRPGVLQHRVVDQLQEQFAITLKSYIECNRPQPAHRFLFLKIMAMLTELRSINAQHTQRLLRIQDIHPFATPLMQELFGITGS
Sequence of human Retinoic Acid Receptor beta (RARb), RARB (gene 5915) (P10826 whole entry, looked up): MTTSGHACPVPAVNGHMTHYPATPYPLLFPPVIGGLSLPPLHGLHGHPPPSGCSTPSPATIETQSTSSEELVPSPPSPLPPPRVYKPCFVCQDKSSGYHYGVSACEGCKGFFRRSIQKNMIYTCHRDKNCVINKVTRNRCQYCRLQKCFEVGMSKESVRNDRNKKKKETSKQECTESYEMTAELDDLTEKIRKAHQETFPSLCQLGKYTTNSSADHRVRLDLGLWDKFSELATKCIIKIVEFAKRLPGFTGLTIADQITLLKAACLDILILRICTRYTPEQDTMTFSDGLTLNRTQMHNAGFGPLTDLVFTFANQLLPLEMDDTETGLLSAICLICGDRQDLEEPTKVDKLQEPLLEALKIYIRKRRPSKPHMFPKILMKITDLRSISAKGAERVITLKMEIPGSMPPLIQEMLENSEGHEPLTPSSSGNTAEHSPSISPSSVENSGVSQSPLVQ
Sequence of Peroxisome proliferator-activated receptor gamma (Homo sapiens) (P37231 whole entry, looked up, the tested form may be a part): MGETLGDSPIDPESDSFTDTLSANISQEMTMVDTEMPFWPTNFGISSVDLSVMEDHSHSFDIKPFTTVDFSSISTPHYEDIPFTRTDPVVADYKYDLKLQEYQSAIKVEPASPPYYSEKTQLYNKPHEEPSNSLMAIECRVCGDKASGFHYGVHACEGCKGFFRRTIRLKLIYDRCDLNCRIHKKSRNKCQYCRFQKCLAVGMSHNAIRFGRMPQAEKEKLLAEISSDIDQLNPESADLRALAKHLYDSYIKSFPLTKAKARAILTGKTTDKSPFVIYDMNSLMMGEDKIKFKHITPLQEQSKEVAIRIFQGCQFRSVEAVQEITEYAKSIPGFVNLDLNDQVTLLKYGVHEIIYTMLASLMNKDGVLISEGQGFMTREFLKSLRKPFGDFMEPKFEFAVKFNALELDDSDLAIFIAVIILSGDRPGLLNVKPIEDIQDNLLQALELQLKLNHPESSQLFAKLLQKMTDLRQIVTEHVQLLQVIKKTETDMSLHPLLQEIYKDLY
Sequence of human Peroxisome Proliferator-activated Receptor alpha (PPARa), PPARA (gene 5465) (Q07869 whole entry, looked up, the tested form may be a part): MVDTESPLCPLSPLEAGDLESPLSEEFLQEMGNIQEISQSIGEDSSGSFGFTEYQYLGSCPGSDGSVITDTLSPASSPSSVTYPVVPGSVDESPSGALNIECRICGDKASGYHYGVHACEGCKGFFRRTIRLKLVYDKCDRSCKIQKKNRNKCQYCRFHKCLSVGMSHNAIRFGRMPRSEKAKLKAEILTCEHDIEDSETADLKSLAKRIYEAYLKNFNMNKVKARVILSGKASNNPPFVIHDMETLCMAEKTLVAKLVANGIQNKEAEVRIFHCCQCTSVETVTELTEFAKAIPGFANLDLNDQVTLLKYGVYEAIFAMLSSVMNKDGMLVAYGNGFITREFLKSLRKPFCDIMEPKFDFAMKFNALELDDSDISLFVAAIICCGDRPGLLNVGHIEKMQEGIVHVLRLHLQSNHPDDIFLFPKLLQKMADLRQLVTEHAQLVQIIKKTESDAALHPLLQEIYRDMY
Sequence of human Peroxisome Proliferator-activated Receptor delta (PPARd), PPARD (gene 5467) (Q03181 whole entry, looked up, the tested form may be a part): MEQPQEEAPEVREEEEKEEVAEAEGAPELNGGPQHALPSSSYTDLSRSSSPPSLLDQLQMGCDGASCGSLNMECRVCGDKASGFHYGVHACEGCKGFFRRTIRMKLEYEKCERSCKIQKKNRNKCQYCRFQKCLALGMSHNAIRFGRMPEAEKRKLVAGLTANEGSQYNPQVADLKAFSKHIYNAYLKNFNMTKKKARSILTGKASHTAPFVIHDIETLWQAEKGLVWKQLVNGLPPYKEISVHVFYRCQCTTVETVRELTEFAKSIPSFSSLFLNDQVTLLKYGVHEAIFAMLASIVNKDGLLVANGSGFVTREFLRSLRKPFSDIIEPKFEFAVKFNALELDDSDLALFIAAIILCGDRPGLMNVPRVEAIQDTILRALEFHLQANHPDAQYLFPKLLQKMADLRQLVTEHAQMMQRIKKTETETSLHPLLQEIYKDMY
Sequence of human RAR-related Orphan Receptor beta (RORb), RORB (gene 6096) (Q92753 whole entry, looked up, the tested form may be a part): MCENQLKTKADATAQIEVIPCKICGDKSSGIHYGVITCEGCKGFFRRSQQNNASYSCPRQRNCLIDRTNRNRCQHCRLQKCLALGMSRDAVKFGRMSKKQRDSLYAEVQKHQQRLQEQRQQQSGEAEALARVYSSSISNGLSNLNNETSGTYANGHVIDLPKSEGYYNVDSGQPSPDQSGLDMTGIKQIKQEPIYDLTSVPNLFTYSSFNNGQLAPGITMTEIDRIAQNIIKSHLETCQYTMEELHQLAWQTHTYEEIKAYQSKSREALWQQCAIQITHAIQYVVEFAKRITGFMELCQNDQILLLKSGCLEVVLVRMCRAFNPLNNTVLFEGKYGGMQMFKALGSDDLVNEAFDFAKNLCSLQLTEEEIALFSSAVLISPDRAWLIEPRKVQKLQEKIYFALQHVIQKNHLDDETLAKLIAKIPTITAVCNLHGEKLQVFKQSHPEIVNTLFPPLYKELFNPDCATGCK

O=C(O)C(F)(F)C(F)(F)C(F)(F)C(F)(F)C(F)(F)C(F)(F)C(F)(F)C(F)(F)Cl
inactive: [1] | [3] | [6] | [7] | [8] | [9] | [11] | [12] | [15] | [17]
active: [1] 49.9 µM | [2] 20.2 µM and 18.8 µM | [4] 53.2 µM and 48.1 µM | [5] 31.1 µM and 34.1 µM | [6] 50 µM | [10] 19.9 µM and 20.5 µM | [12] 23.8 µM | [13] 25.1 µM and 23.6 µM | [14] 47.5 µM and 30 µM | [16] 53.3 µM and 49 µM | [17] 45.1 µM

O=S(=O)(O)C(F)(F)C(F)(F)C(F)(F)C(F)(F)C(F)(F)C(F)(F)C(F)(F)F
active: [2] 21.7 µM and 24.7 µM | [5] 33.4 µM and 33.2 µM | [6] 33.5 µM
inactive: [1] | [3] | [18] | [4] | [6] | [7] | [8] | [9] | [12] | [13] | [14] | [15] | [16] | [17]

O=C(CC(=O)C(F)(F)C(F)(F)F)C(F)(F)F
active: [5] 76.1 µM and 61.2 µM | [14] 30 µM and 21.7 µM
not listed: [8] | [9] | [10] | [18]
inactive: all other assays above

O=C(O)C(F)(F)C(F)(F)C(F)(F)C(F)(F)F
not listed: [11] | [18] | [19] | [20]
inactive: all other assays above

FC(F)(F)C(F)(F)C(F)(F)C(F)(F)C(F)(F)C(F)(F)C(F)(F)Br
not listed: [8] | [9] | [10] | [18] | [20]
inactive: all other assays above

CCCCCCCCC(F)(F)C(F)(F)C(F)(F)C(F)(F)C(F)(F)C(F)(F)F
not listed: [6] | [8] | [10] | [11] | [19]
inactive: all other assays above
